{"source": "PubChem BioAssay (NCI)", "note": "The panel holds about 83,000 compounds, 20% with a hit somewhere; the sample as a whole holds those more often.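 Activity criterion: percent growth below 10, measured after cells in 96-well plates were exposed to a single compound concentration for 48 hours.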 Unmarked numbers belong to inactive results. Active and inactive are the calls of the source.", "data": [{"tested_on": "HL-60(TB) leukemia", "assay": "NCI-60 one-dose screen, 48 h (100 = growth as untreated, 0 = no growth, -100 = all killed)", "conditions": "10 µM unless noted", "values": [{"smiles": "Oc1ccc(-c2[nH]c3ccccc3c2-c2nc3ccccc3o2)cc1", "growth": "80.8%"}, {"smiles": "CC/C=C\\C[C@H](F)C/C=C1/C(=O)C=C[C@@H]1C/C=C\\CCCC(=O)OC", "growth": "-33.1% (active)"}, {"smiles": "NC1(N2SC(S)=C3CCCC=C32)CCCCC1", "growth": "89.6%"}]}]}
